The values that follow come from PubChem BioAssay (NCI).

Some test systems named below: DU-145 prostate; K-562 leukemia; MALME-3M melanoma; MDA-MB-231 breast; RXF 393 renal; SF-268 CNS; SF-295 CNS; SF-539 CNS; UACC-257 melanoma; M14 melanoma; HCT-15 colon; HT29 colon; SNB-75 CNS; SNB-19 CNS; U251 CNS; PC-3 prostate; SK-MEL-5 melanoma; UACC-62 melanoma; LOX IMVI melanoma; SK-MEL-28 melanoma.
Holding throughout (experiment): NCI-60 one-dose screen, 48 h (100 = growth as untreated, 0 = no growth, -100 = all killed)
Common to all, as to details: 10 µM unless noted

Structures are written as SMILES. Compounds without any hit were thinned out: in the full panel of roughly 83,000, 20% have a hit.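 In brief: 96-well plates, 48 h treatment, single concentration, percent growth endpoint.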 A number with no mark means an inactive call. Activity calls are given as the source filed them. The calls were made as follows: active = growth percent below 10; inactive = the rest.

Turning to `CN1C[C@@H](c2ccc(Cl)cc2)[C@]2(NC(=S)N(c3ccccc3)C2=O)[C@@]12C(=O)NC1C=CC(Br)=C[C@H]12` (stereo not given in full), the growth in the assay on DU-145 prostate is 85%; in the assay with K-562 leukemia it was 34.8%; in the assay with MALME-3M melanoma it was 108%; in the assay on MDA-MB-231 breast, 60.8%; with RXF 393 renal it was 68.4%; with SF-268 CNS, 58.1%. In addition, the growth is 80.6% with SF-295 CNS; 84.8% in the assay on SF-539 CNS; 71.4% in the assay with UACC-257 melanoma; 39.4% with M14 melanoma; 73.5% with HCT-15 colon; 61.5% in the assay with HT29 colon. The growth in the assay with SNB-75 CNS is 69.6%; in the assay with SNB-19 CNS, 86.2%; with U251 CNS, 72.5%; with PC-3 prostate it was 28.1%; in the assay with SK-MEL-5 melanoma it was 64%; with UACC-62 melanoma, 74.3%. Further, the values for the growth with LOX IMVI melanoma and in the assay with SK-MEL-28 melanoma were 75.5% and 95.4%, respectively.
On to `NC(=O)c1c(NC(=O)c2ccc(C(F)(F)F)cc2Cl)sc2c1CCC(=O)C2`, for which the growth is 18.9% with DU-145 prostate; -11.7% (active) with K-562 leukemia; -24.7% (active) with MALME-3M melanoma; -55.3% (active) in the assay with MDA-MB-231 breast; -39% (active) with RXF 393 renal; -2.06% (active) in the assay with SF-268 CNS. The growth was -27.2% (active) with SF-295 CNS; -84.8% (active) in the assay on SF-539 CNS; -22.4% (active) in the assay on UACC-257 melanoma; -30.1% (active) in the assay with M14 melanoma; -35% (active) in the assay on HCT-15 colon; 1.16% (active) in the assay on HT29 colon. In addition, the growth in the assay on SNB-75 CNS is -81.9% (active); with SNB-19 CNS, 14%; with U251 CNS, -5.53% (active); with PC-3 prostate, -68.8% (active); in the assay on SK-MEL-5 melanoma, -91.9% (active); with UACC-62 melanoma, -74.7% (active). Also, the growth is -15.5% (active) with LOX IMVI melanoma and -67.2% (active) in the assay on SK-MEL-28 melanoma.
As to `Cc1ccc2c(n1)C(=O)C(Oc1ccc(F)cc1)=CC2=O`, the growth in the assay on DU-145 prostate is 114%; in the assay on K-562 leukemia it was 20%; in the assay on MALME-3M melanoma it was 93.9%; with MDA-MB-231 breast, 105%; in the assay on RXF 393 renal it was 107%; in the assay with SF-268 CNS, 90.8%. The growth was 101% in the assay on SF-295 CNS; 95.9% in the assay on SF-539 CNS; 95.5% with UACC-257 melanoma; 103% in the assay on M14 melanoma; 81.8% in the assay on HCT-15 colon; 108% in the assay with HT29 colon. Further, the growth is 83% with SNB-75 CNS; 110% in the assay with SNB-19 CNS; 95.3% in the assay on U251 CNS; 98.9% in the assay with PC-3 prostate; 91.4% in the assay with SK-MEL-5 melanoma; 99.7% in the assay with UACC-62 melanoma. The growth was 88.5% in the assay on LOX IMVI melanoma and 113% in the assay with SK-MEL-28 melanoma.
Turning to `NC(N)=N/N=C(/c1ccccc1)c1ccccc1F`, the growth was 15% with DU-145 prostate; 4% (active) in the assay on K-562 leukemia; 35.7% with MALME-3M melanoma; 22.1% with MDA-MB-231 breast; 43% in the assay with RXF 393 renal; 51.8% in the assay on SF-268 CNS. The growth in the assay on SF-295 CNS is 11.8%; in the assay with SF-539 CNS, 2.84% (active); with UACC-257 melanoma, 68.1%; with M14 melanoma, -45.4% (active); in the assay on HCT-15 colon, 22%; in the assay on HT29 colon, 8.59% (active). In addition, the growth was 7.44% (active) with SNB-75 CNS; 30.9% with SNB-19 CNS; 24.2% in the assay on U251 CNS; 14.1% in the assay with PC-3 prostate; 15.8% in the assay on SK-MEL-5 melanoma; 20.2% with UACC-62 melanoma. In addition, the growth is 46.3% with LOX IMVI melanoma and 63.4% in the assay on SK-MEL-28 melanoma.
Regarding `N[C@@H]1CCC[C@H]1NCCCCN1C(=O)c2cccc3cccc(c23)C1=O`, the growth is 59.8% in the assay on DU-145 prostate; 60.4% in the assay with K-562 leukemia; 116% in the assay on MALME-3M melanoma; 58.2% in the assay on MDA-MB-231 breast; 72.8% in the assay with RXF 393 renal; 52.6% in the assay on SF-268 CNS. In addition, the growth in the assay with SF-295 CNS was 84.4%; in the assay with SF-539 CNS, 7.65% (active); with UACC-257 melanoma, 100%; in the assay on M14 melanoma, 64%; in the assay on HCT-15 colon, 81.8%; in the assay with HT29 colon it was 33.8%. Further, the growth in the assay on SNB-75 CNS is 84.4%; in the assay on SNB-19 CNS, 85.5%; in the assay with U251 CNS, 59%; in the assay on PC-3 prostate, 61.6%; with SK-MEL-5 melanoma, 93.1%; with UACC-62 melanoma, 95.7%. The growth in the assay on LOX IMVI melanoma is 24.4%; with SK-MEL-28 melanoma, 89.5%.
As to `Cl.Fc1c[c-]c(-c2ccccn2)c(F)c1.[Pt].c1ccc([PH+](c2ccccc2)c2ccccc2[PH+](c2ccccc2)c2ccccc2)cc1`, the growth in the assay on DU-145 prostate is -98.9% (active); with K-562 leukemia, 0.976% (active); in the assay with MALME-3M melanoma it was -83.8% (active); in the assay with MDA-MB-231 breast, -93.3% (active); with RXF 393 renal, -86.8% (active); in the assay on SF-268 CNS, -72.3% (active). Besides, the growth was -90.8% (active) with SF-295 CNS; -93.6% (active) with SF-539 CNS; -71.8% (active) in the assay on UACC-257 melanoma; -72.5% (active) in the assay on M14 melanoma; -83.8% (active) in the assay on HCT-15 colon; -63.3% (active) with HT29 colon. In addition, the growth in the assay with SNB-75 CNS is -98.3% (active); in the assay on SNB-19 CNS, -94.9% (active); with U251 CNS, -87.8% (active); in the assay with PC-3 prostate, -86.6% (active); in the assay on SK-MEL-5 melanoma it was -97.2% (active); in the assay on UACC-62 melanoma it was -85.6% (active). Further, the figures for the growth in the assay with LOX IMVI melanoma and in the assay on SK-MEL-28 melanoma were -92.6% (active) and -94.5% (active), respectively.
With `N#C/C(=C\c1ccc(Br)cc1)n1nnc2cc(Cl)c(Cl)cc21`, the growth is 34% in the assay on DU-145 prostate; 8.99% (active) in the assay on K-562 leukemia; 67.5% in the assay on MALME-3M melanoma; 33% in the assay on MDA-MB-231 breast; -6.31% (active) with RXF 393 renal; 59.2% in the assay on SF-268 CNS. Also, the growth in the assay on SF-295 CNS was 65.8%; with SF-539 CNS, 49.8%; in the assay with UACC-257 melanoma, 52.4%; with M14 melanoma it was 31.3%; with HCT-15 colon it was 14%; in the assay with HT29 colon it was 9.9% (active). Further, the growth in the assay with SNB-75 CNS is 25.5%; in the assay with SNB-19 CNS, 47.7%; in the assay on U251 CNS, 23.4%; in the assay with PC-3 prostate, 33.5%; in the assay with SK-MEL-5 melanoma, 43.3%; in the assay on UACC-62 melanoma it was 46.7%. Moreover, the growth with LOX IMVI melanoma was -9.55% (active); in the assay on SK-MEL-28 melanoma it was 51.4%.
With `C/C(=N\NC(=O)Cn1c(-c2ccc(S(C)(=O)=O)cc2)nc2cc(Cl)ccc21)c1ccc(Cl)cc1`, the growth with DU-145 prostate is 90%; with K-562 leukemia it was 62.9%; in the assay on MALME-3M melanoma, 90.3%; with MDA-MB-231 breast, 73.4%; with RXF 393 renal it was 79.3%; in the assay on SF-268 CNS, 72.4%. Further, the growth is 81.1% in the assay with SF-295 CNS; 83.1% with SF-539 CNS; 79.2% with UACC-257 melanoma; 81% in the assay on M14 melanoma; 77% with HCT-15 colon; 79.7% in the assay with HT29 colon. In addition, the growth was 69.7% with SNB-75 CNS; 84.3% in the assay on SNB-19 CNS; 79.7% in the assay with U251 CNS; 49.2% with PC-3 prostate; 84.2% with SK-MEL-5 melanoma; 76.2% with UACC-62 melanoma. The growth in the assay with LOX IMVI melanoma was 89.4%; with SK-MEL-28 melanoma, 90%.
